Bioassay records from PubChem.
FLuc counter: qHTS profiling assay for firefly luciferase inhibitor/activator using purifed enzyme and Km concentrations of substrates (counterscreen for miR-21 project); Potency, µM (titrated, usually from 57.5 µM), for inactives: top-dose activity change, negative = inhibition, usual class: inhibitors; purified FLuc, Km substrates, luminescence inhibition; AID 588342, 2011; 360,000 tested, 6.9% active;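 further: plate controls were vehicle for no effect and reference inhibitor for full effect; nearly all actives have a fitted effect of over 55% in size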
Target sequence (P08659 whole entry, looked up): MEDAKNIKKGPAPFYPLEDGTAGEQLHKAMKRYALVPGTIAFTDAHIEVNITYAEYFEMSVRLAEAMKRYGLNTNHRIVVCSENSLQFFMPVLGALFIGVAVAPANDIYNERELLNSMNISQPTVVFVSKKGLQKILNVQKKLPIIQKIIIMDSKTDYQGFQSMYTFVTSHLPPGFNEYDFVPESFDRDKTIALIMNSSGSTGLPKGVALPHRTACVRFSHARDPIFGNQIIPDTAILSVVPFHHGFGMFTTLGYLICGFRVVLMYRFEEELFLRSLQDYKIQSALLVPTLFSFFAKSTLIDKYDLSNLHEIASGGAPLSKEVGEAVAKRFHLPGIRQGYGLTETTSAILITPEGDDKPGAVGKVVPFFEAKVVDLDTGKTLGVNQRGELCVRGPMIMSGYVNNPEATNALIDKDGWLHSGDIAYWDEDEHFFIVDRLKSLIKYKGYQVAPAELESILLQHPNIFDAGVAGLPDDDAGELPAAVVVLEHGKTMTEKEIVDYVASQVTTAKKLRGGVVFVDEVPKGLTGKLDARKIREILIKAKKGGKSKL
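Purified P. pyralis luciferase, 10 nM final, with Km-level 10 uM D-luciferin and 10 uM ATP in 50 mM Tris acetate pH 7.5, 10 mM Mg acetate, 0.01% Tween-20, 0.05% BSA; 6-point qHTS titration about 60 µM downward; luminescence read.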
Rab9 promoter act: qHTS Assay for Rab9 Promoter Activators; Huh7 Rab9 promoter-luciferase reporter, luminescence, 24 h; Potency, µM (doses to about 9.22 µM), without a hit: at the top dose activation, negative = inhibition, usual class: activators; 320,000 tested, 2.8% active; AID 485297, 2010; further: % of control where 0% means no effect; nearly all actives have a fitted effect of over 60% in size
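Luciferase signal after 10 min detection reagent at ambient indicates Rab9 promoter upregulation; stably transfected Huh7 cells were treated 24 h with compound in DMSO at 37 °C, 5% CO2.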
KinaseGlo FLuc: Counterscreen for Luciferase (Kinase-Glo TM) Inhibition; Luciferin 4-monooxygenase (Photuris pensylvanica), Q27757; Kinase-Glo luciferase, ATP luminescence, 8 min; Potency, µM (doses to about 38.3 µM), without a hit: at the top dose activity change, negative = inhibition, most hits filed as inhibitors; 200,000 tested, 0.28% active; AID 1379, 2008; further: on the % scale 0 is the no-effect control and ±100 the full control effect; nearly all actives have a fitted effect of over 60% in size
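Inhibition of Kinase-Glo luciferase light generation was assessed at 10 uM ATP in pH 7.2 imidazole buffer, with luminescence measured after eight minutes at ambient temperature.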
SMN2 splice up: qHTS Assay for Enhancers of SMN2 Splice Variant Expression. HEK293 SMN2-luciferase splicing reporter, luminescence, 30-36 h. Potency, µM (series often up to 46.1 µM), for inactives: top-dose activity change, positive = activation, usual class: activators. 210,000 tested, 2.8% active; further: % of control where 0% means no effect; nearly all actives have a fitted effect of over 55% in size
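qHTS luciferase splicing reporter: luminescence rises when SMN2 exon 7 is included in transfected HEK293 cells. Compound exposure lasted 30-36 h at 37C, with 4.5 mM final sodium butyrate as control, followed by a ONE-Glo read.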
ELG1 genotox: qHTS screen for small molecules that induce genotoxicity in human embryonic kidney (HEK293T) cells expressing luciferase-tagged ELG1. HEK293T ELG1-luciferase reporter, luminescence, 16 h. 330,000 tested, 1.3% active. AID 504466, 2011. Potency, µM (series often up to 46 µM), for inactives: at the top dose activity change, positive = activation, hits mostly activators; further: % of control where 0% means no effect; nearly all actives have a fitted effect of over 60% in size
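Genotoxicity was scored as increased ELG1-luciferase reporter signal, measured by ONE-Glo luminescence (30 min, room temperature). Compound or vehicle exposure of the HEK293T reporter cells lasted 16 hr at 37°C.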
NPC1 prom act: qHTS Assay for NPC1 Promoter Activators | Huh7 NPC1 promoter luciferase reporter, 24 h | Potency, µM (top dose mostly 9.22 µM), for inactives: at the top dose activation, most hits filed as activators | 320,000 tested, 2.4% active; further: % of control where 0% means no effect; nearly all actives have a fitted effect of over 60% in size
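Luciferase expression driven by the NPC1 promoter was measured in stably transfected Huh7 cells after a 24 h compound incubation, using a luciferase reagent and a luminescence read.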
* marks the source's active call; other numbers are inactive results; [ ] = remark or other dose. Sampled rows, rich in hits. Any-hit rate of the full collection: about 7.4%. The call rests on the fitted dose curve; in most records, active means well fitted curve in the direction sought with a large enough effect; inconclusive means small, poorly fitted or top-dose-only effect, or another doubt; inactive means no such curve, though single readings can be large; an effect the other way counts as inactive or inconclusive. Potency means the concentration at half of the fitted maximal effect.

O=P(O)(O)O[C@@H]1O[C@H](CO)[C@@H](O)[C@H](O)[C@@H]1O was read as KinaseGlo FLuc -3%[7.66 µM] and SMN2 splice up -2%[9.22 µM].
`Cc1ccc(OCc2ccc(C(=O)O)o2)c([N+](=O)[O-])c1` gave FLuc counter 27µM*, Rab9 promoter act inconclusive, KinaseGlo FLuc 1%, SMN2 splice up inconclusive, ELG1 genotox 6% and NPC1 prom act inconclusive.
Screening COC(=O)c1ccc(C(=O)Nc2ccc(F)cc2)cc1 returned FLuc counter 12µM*, Rab9 promoter act inconclusive, ELG1 genotox 14% and NPC1 prom act 2.5µM*.
Screening CC(C)Oc1ccc(Br)cc1C(=O)N/N=C/c1c[nH]c2ccccc12 returned FLuc counter -21%, Rab9 promoter act 2%, ELG1 genotox -6% and NPC1 prom act -5%.
O=C(Nc1ccc2c(c1)CCC2)Nc1ccc2c(c1)OCO2 was read as FLuc counter inconclusive, Rab9 promoter act 2.2µM*, KinaseGlo FLuc -3%, SMN2 splice up 13µM*, ELG1 genotox inconclusive and NPC1 prom act 3.5µM*.
O=C(Nc1cccc(Cl)c1)c1cccc(N2C(=O)C3CC=CCC3C2=O)c1 (configuration not stated) was read as FLuc counter -19%, Rab9 promoter act -3%, ELG1 genotox -21% and NPC1 prom act 0%.
`COc1cccc(/C=C/C(=O)OCC(=O)Nc2cccc(S(=O)(=O)N(C)C)c2)c1` gave FLuc counter 11µM*, Rab9 promoter act -7%, KinaseGlo FLuc -4%, SMN2 splice up -21%, ELG1 genotox 22% and NPC1 prom act 0%.
Screening CCCN(CCC)C(=O)Cn1c(SCc2cccc(F)c2)nc2cccnc21 returned FLuc counter -8%.
For CCOc1ccc(-n2c(SCC(=O)N3CCc4ccccc43)nc3c([nH]c4ccccc43)c2=O)cc1 the results were FLuc counter 1%.
Screening Cc1ccc2[nH]cc(C(=O)NCc3cccs3)c(=O)c2c1 returned FLuc counter -13%, Rab9 promoter act -2%, KinaseGlo FLuc 1%, SMN2 splice up -24%, ELG1 genotox -3% and NPC1 prom act -7%.
For CC(C)c1ccc(NCCC(=O)c2cccs2)cc1 the results were FLuc counter 12µM*, Rab9 promoter act inconclusive, KinaseGlo FLuc -3%, SMN2 splice up 18%, ELG1 genotox inconclusive and NPC1 prom act inconclusive.
`CC(=O)c1c(C)nc(-c2ccc(Cl)cc2)nc1N=CN(C)C` gave FLuc counter inconclusive, Rab9 promoter act 2.8µM*, KinaseGlo FLuc -2%, SMN2 splice up 11µM*, ELG1 genotox 9.2µM* and NPC1 prom act 4µM*.
Screening N/C(=N\OC(=O)c1ccc2ccccc2c1)c1ccccc1Cl returned FLuc counter 1.9µM*, Rab9 promoter act 4µM*, ELG1 genotox 23µM* and NPC1 prom act 3.2µM*.
Cc1ccc(-n2ncc3c(N4CCN(C)CC4)ncnc32)cc1 was read as FLuc counter 3µM*.
O=[N+]([O-])c1ccccc1S(=O)(=O)NCC1CCC(CNCC2CCc3ccccc3C2)CC1 (configuration not stated) was read as KinaseGlo FLuc 1% and SMN2 splice up -9%.
`NC(=O)N/N=C/c1ccc(N2CCOCC2)s1` gave FLuc counter inconclusive, Rab9 promoter act 2%, KinaseGlo FLuc -4%, SMN2 splice up 10%, ELG1 genotox 8% and NPC1 prom act 0%.
For CSc1nnc(-c2ccccc2Cl)o1 the results were FLuc counter inconclusive, Rab9 promoter act 22%, KinaseGlo FLuc 0%, SMN2 splice up 14%, ELG1 genotox inconclusive and NPC1 prom act 10%.
